Assay outcomes as filed in PubChem.
The full list was thinned out, with hits kept by preference.
Pf Dd2 growth: qHTS Primary assay for Inhibitors of Plasmodium falciparum Dd2 growth in vitro; P. falciparum Dd2 growth, SYBR Green, 72 h; Potency, µM (titrated, usually from 28.9 µM), usual class: inhibitors; 120,000 tested, 4.3% active; active means well fitted inhibition curve with a large enough effect; further: nearly all actives have a fitted effect of over 65% in size
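Readout: SYBR Green fluorescence, 485 nm excitation, 535 nm emission, after ~16 h lysis at 37C. Before that, Dd2-infected red cells (2.5% hematocrit) grew 72 h with compound, 29 uM top final concentration.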
Each line names hits and unclear results; the compound was inactive in the other large screens.

Cc1ccc(-c2c3c(=O)n(C)c(=O)n(C)c3c3c(-c4cccc(C)c4)nc4ccccc4n23)cc1	none
O=C(Nc1ccc(Cl)cc1)N1CCC(N2CCCNC2=O)CC1	none
Cc1ccoc1-c1nc2ccncc2[nH]1	none
CCc1noc(-c2cccn3c(CNC(=O)COc4cccc(C)c4)nnc23)n1	none
CCCCN1C(=O)c2[nH]nc(-c3ccccc3O)c2C1c1ccc(OCc2ccccc2)cc1 (stereo not drawn)	Pf Dd2 growth 1.4µM
COc1ccc2[nH]c(=O)c(CCC(=O)O)cc2c1	none
COc1ccc(-c2ccccc2NC(=O)C2CCCN2C(=O)C2(C)CC2)cc1 (stereo not drawn)	none
COCC1CCN(Cc2cn(-c3ccccc3C)nc2-c2ccc(OC)c(F)c2)CC1	Pf Dd2 growth 10µM
Cc1ccc(-c2nnc(C3CN(C(=O)c4ccc(F)c(F)c4)CC34CCOCC4)o2)cc1 (stereo not drawn)	none
O=C(Cn1c(=O)n(-c2ccccc2)c(=O)c2c3c(sc21)CCCC3)Nc1ccc(F)cc1	none
COc1ccc(N2CCN(CCCNC(=O)c3cc(Nc4ccccc4OC)nc4ccccc34)CC2)cc1	none
Cn1cc(-c2cc(=O)c3ccnc(Nc4ccc5[nH]ccc5c4)c3o2)cn1	Pf Dd2 growth 7.1µM
CCOc1ccc(C2NC(=O)N(CC(=O)N3CCC(C)CC3)C3=C2C(=O)OC3)cc1 (stereo not drawn)	none
COc1cccc(C(=O)Nc2cc3c(cc2C(=O)c2ccc(C)cc2)OCCO3)c1	none
Cc1c(-c2ccccc2)c(=O)oc2c(CN3CCOCC3)c(O)ccc12	Pf Dd2 growth 8.91µM
O=C(Cc1noc2ccccc12)N[C@@H]1COCC[C@@H]1OCc1ccccn1	none
CCn1c2c(c(=O)n3ncc(C(=O)N4CCN(c5ccc(C(C)=O)cc5)CC4)c13)CN(Cc1ccc(OC)cc1)CC2	Pf Dd2 growth 10µM
O=C(c1ccc(C(F)(F)F)cc1)N1CCC(N2CCNC2=O)CC1	none
COc1cccc(-c2cc3c(=O)n(CCNC(=O)c4cc5ccccc5[nH]4)ccn3n2)c1	none
COc1cccc(NC(=O)Cn2cc(C(=O)c3ccc(F)cc3)c(=O)c3cc(OC)ccc32)c1	none
CCOC(=O)C1(Cc2ccccc2Cl)CCN(C(=O)c2ccsc2)CC1	none
CNC(=O)c1noc(CN2CCN(C)C3(CCNC(=O)CC3)C2)n1 (stereo not drawn)	none
CN(C)CCNC(=O)Cn1nc(N2CCN(c3ccccc3)CC2)ccc1=O	none
Cc1ccc2nc(C3CCN(Cc4cccc(Cl)c4)CC3)[nH]c(=O)c2c1	none
COc1ccc(C(=O)N2CCC3(CC2)CNC(=O)c2ccccc2O3)cc1	none
CN(Cc1ccccc1)C(=O)c1ccc(CSc2nc3cccnc3n2Cc2ccccc2)cc1	Pf Dd2 growth 10µM
Cc1cccc(NC(=O)CSc2nc3c([nH]c4ccccc43)c(=O)n2C)c1	none
CN(Cc1cccnc1)c1nc2c(c(=O)[nH]1)CCN(Cc1cccc(F)c1)CC2	none
Cc1nnc(N2CCCC(C(=O)NCc3ccccc3F)C2)c2nn(-c3ccc(Cl)cc3)c(C)c12 (stereo not drawn)	none
COc1ccc(CCC(=O)N2CC[C@@H]3COCCN(Cc4ccncc4)[C@@H]3C2)cc1	none
Cc1nnc(-c2cc(-c3ccc(CO)cc3)ccn2)n1CCN1CCOCC1	none
CCOc1ccccc1CNC(=O)c1noc(-c2ccc3c(c2)OCO3)n1	none
Cc1ccc2oc(C(=O)Nc3ccc(S(=O)(=O)N4CCCC(C)C4)cc3)cc(=O)c2c1 (stereo not drawn)	none
CCOC(=O)c1cccnc1N1C[C@H]2OC(=O)N(Cc3ccccn3)[C@H]2C1	none
Cc1noc([C@@H]2CC(F)(F)CN2C(=O)c2ccoc2)n1	none
NC1CCc2nn(CC(=O)NCc3ccc(F)cc3Cl)c(=O)n2CC1 (stereo not drawn)	none
COc1ccccc1-c1cnc(NC(=O)c2cnccn2)c2c1CCO2	none
CCOc1ccc(C2NC(=O)N(Cc3nncn3C(C)C)C3=C2C(=O)OC3)cc1 (stereo not drawn)	none
CN(C)CCNC(=O)c1ccc2c(c1)C1(CCCN(CC3CC3)C1)CN2C (stereo not drawn)	none
O=C(C1CC(=O)N(c2n[nH]c3ccccc23)C1)N1CCSCC1 (stereo not drawn)	none
CCCNC(=O)N(C1CCOCC1)C1CCN(C(=O)Cc2ccccc2Cl)CC1	none
COCC1CN(C(=O)c2ccc3cc[nH]c3c2)CC12CCOCC2 (stereo not drawn)	none
CC(=O)N1CCC(CC(=O)N[C@@H]2CN(C)C[C@H]2CN(C)C)CC1	none
CC(C)C[C@@H](NC(=O)C1=C[C@@H](NC(=O)c2ccco2)[C@@H](O)[C@H](O)C1)C(N)=O	none
OC1CCOC2(CCN(Cc3ccc(Br)o3)CC2)C1 (stereo not drawn)	none
CN(C)c1ccc(CN2CC[C@H](c3nnc(-c4ccco4)o3)C2)cc1	none
O=C(NCc1ccc2c(c1)OCO2)c1ccc2c(c1)CC(=O)N2Cc1ccc(F)cc1	none
CCOc1ccccc1NC(=O)Cn1c(=O)n(-c2ccc(F)cc2)c(=O)c2c1cc(C)n2C	none
CC(C)c1ccc(NC(=O)C2(C)CCCCC(=O)N2)cc1 (stereo not drawn)	none
CN1C(=O)CCC2(CNC(=O)Nc3ccccc3)CCC=C12 (stereo not drawn)	none
Cc1ccc2c(c1)NC(=O)C(CC(=O)Nc1cc(Cl)ccc1C)O2 (stereo not drawn)	none
O=C(NCC1CCOCC1)c1cccc(C(F)(F)F)c1	none
CC(=O)Nc1cccc(C(=O)N2CCC(n3cc(-c4nc(C)no4)nn3)CC2)c1	none
O=C1[C@@H]2C[C@@H](CN2Cc2ccc3c(c2)OCO3)Oc2ccccc2N1CC1CC1	Pf Dd2 growth 12.6µM
CC(C)C(=O)N1Cc2ccccc2CC2(CCCCN2Cc2ccccn2)C1 (stereo not drawn)	Pf Dd2 growth 12.6µM
CCCc1nnc(C[C@@H]2C[C@@H](C(C)C)[C@H](CN3CC[C@H](NC(C)=O)C3)C=C2C)o1	Pf Dd2 growth 5µM
O=C(NCc1ccccc1)N1CCC(O)(c2csc(CN3CC[C@@H](O)C3)n2)CC1	none
COc1cccc(-c2cc3c(=O)n(CCNC(=O)c4ccccc4F)ccn3n2)c1	Pf Dd2 growth 13µM
CN1CC(=O)N(C2CNC2)Cc2c(NC3CC3)ncnc21	none
COc1cncc(Nc2cnc3ccc(-c4ccc(OC)nc4)nn23)c1	none
Cc1ccc2nc(N(Cc3cccnc3)C(=O)Cc3ccccc3)sc2c1	Pf Dd2 growth 5µM
Cc1ccccc1C(=O)N[C@H]1[C@H](O)[C@H](O)C[C@@H]1c1ccc(C(F)(F)F)cc1	Pf Dd2 growth 3.55µM
CCOC(=O)c1ccc(OCC2c3cc(OC)c(OC)cc3CCN2C(=O)Cc2ccc(OC)c(OC)c2)cc1 (stereo not drawn)	Pf Dd2 growth 8.9µM
NCCC(=O)N1CCCC2(Cc3ccccc3CN2C(=O)c2ccccc2)C1 (stereo not drawn)	none
CCCNC(=O)c1c(NC(=O)c2ccccc2)sc2c1CCC(C(C)(C)C)C2 (stereo not drawn)	Pf Dd2 growth 11µM
CNC(=O)[C@H]1C[C@H](Oc2cccnc2)CN1S(=O)(=O)c1ccccc1	none
CSCCNC(=O)c1cc(Br)cn2ccnc12	none
CS(=O)(=O)N1C[C@H]2CCN(Cc3cc(Cl)ccc3F)C[C@H]21	none
O=C(CSc1nc2ccccc2n1Cc1ccccc1F)NCc1ccccc1	none
CCC1(C(=O)Nc2ccc(C)c(F)c2)CCCCC(=O)N1 (stereo not drawn)	none
COCCNC(=O)C1COC2(CCN(C(=O)c3ccc(F)cc3)CC2)N1C(=O)c1ccccc1 (stereo not drawn)	none
